Source: PubChem BioAssay (NCATS)
Results filed as inconclusive are left out. Values without a mark were called inactive. Calls of active or inactive are those of the source. The call rests on the fitted dose curve; in most records, active means well fitted inhibition curve with a large enough effect; inconclusive means small, poorly fitted or top-dose-only effect; inactive means flat fitted curve, though single readings scatter.

biological target: Phospholipid hydroperoxide glutathione peroxidase GPX4 (Homo sapiens) (UniProt P36969); test: Primary qHTS Assay for Inhibitors of Recombinant Selenoprotein Glutathione Peroxidase 4 (GPX4) (AID 1845192); details: recombinant GPX4, GR-coupled NADPH fluorescence, 15 min; series mostly up to 50 µM; activity change, negative = inhibition: at the top concentration; further: nearly all actives have a fitted effect of over 65% in size
Excerpt: Assay Provider: Elias S.J. Arner MD PhD.
Department of Medical Biochemistry and Biophysics
Karolinska Institutet, Solna, Stockholm, Sweden
Selenoprotein glutathione peroxidases (GPX), like the ubiquitously expressed GPX1 and the ferroptosis modulator GPX4, enact their antioxidant activities by reducing hydroperoxides using glutathione. […] GPX1 and GPX4 inhibitors have thus shown promise as anti-cancer agents. Existing inhibitors are often promiscuous, or modulate GPX activity only indirectly, so novel direct inhibitors identified through screening against GPX1 and GPX4 could be valuable. Here, we developed optimized glutathione reductase (GR)-coupled GPX assays for the biochemical high-throughput screen (HTS) of almost 12,000 compounds with known mechanisms of action. Initial hits were triaged using a GR counter-screen, assessed for isoform specificity using a separate GPX2 assay, and were assessed for general selenocysteine-targeting activity using a thioredoxin reductase (TXNRD1) assay. With this suite of assays, we identified novel GPX1/GPX2- and GPX4-specific inhibitors and can here present a validated pipeline for future discovery research for selenoprotein-targeting agents.
SEQUENCE No. (e.g., 1, 2, 3, etc.); […] (e.g., Cells, Incubation, Reagent, etc.); VALUE; DESCRIPTION.
1; Reagent 1; 3 uL; 333.33 nM GPx4 enzyme or no enzyme control in 1536-well, black, solid Greiner assay plate.
2; Compound; 25 nL; Kalypsis pin tool (Wako USA) equipped with a 1536-well pin head.
3; Incubation; 30 min; room temperature.
4; Reagent 2; 1 uL; 500 nM GR, 5 mM GSH, 2.5 mM NADPH solution
5; Reagent 3; 1 uL; 2.5 mM CHP in 50% EtOH.
6; Detection; Fluorescence; ViewLux microplate reader, excitation 340 nm and emission 450 nm.
7; Incubation; 15 min; room temperature.
8; Detection; Fluorescence; ViewLux microplate reader, excitation 340 nm and emission 450 nm.
NOTES (numbers refer to Sequence numbers above)
1. 3 µL of 333.33 nM GPX4 and 0.016% BSA in assay buffer (50 mM Tris-HCl, 2 mM EDTA (pH 7.5), 150 mM NaCl) was added to columns 3-48 of 1536-well plates using a BioRAPTR Flying Reagent Dispenser (Let's Go Robotics (LGR), Carlsbad, CA). A no-enzyme control (0.01% BSA in TES assay buffer) was added to columns 1-2.
2. 25 nL, library and DMSO controls were added to each well with a pin tool (Kalypsys).
3. The assay plates were incubated for 30 minutes at room temperature.
4. 1 µL of master mix (500 nM glutathione reductase (GR), 5 mM reduced glutathione (GSH), 2.5 mM NADPH in assay buffer) was added.
5. 1 µL of cumene hydroperoxide (CHP) ([2.5 mM] in 50% EtOH) was then added within 5 minutes to initiate the reaction. Final concentrations were: 200 nM GPX4, 1 mM GSH, 0.5 mM CHP, 0.5 mM NADPH, 100 nM GR, 0.01% BSA.
6. Initial fluorescence readout (t=0) at 340/450 nm was measured using a ViewLux multimodal detector (PerkinElmer, Waltham, MA).
8. Endpoint fluorescence readout (t=15) at 340/450 nm was measured 15 min after room temperature incubation.
Potency means the concentration at half of the fitted maximal effect.

Chain of Phospholipid hydroperoxide glutathione peroxidase GPX4 (Homo sapiens) (P36969 whole entry, looked up): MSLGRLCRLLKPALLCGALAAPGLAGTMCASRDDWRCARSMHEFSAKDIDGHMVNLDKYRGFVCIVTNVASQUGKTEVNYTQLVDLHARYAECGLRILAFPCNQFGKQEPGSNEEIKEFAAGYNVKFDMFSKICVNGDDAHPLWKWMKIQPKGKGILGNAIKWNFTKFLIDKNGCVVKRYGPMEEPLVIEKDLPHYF

Compound	activity change, negative = inhibition	outcome	Potency
COC(=O)CCC[N+](C)(C)C	-14.3%	–	–
NC[C@@H]1O[C@H](O[C@H]2[C@@H](O)[C@H](O[C@@H]3[C@@H](O)[C@H](N)C[C@H](N)[C@H]3O[C@H]3O[C@H](CO)[C@@H](O)[C@H](O)[C@H]3N)O[C@@H]2CO)[C@H](N)[C@@H](O)[C@@H]1O	–	inactive [at 0.409 µM]	–
CCOC(=O)c1c[nH]c2cc(OCC(C)C)c(OCC(C)C)cc2c1=O	-21.4%	–	–
CCN(CC)CCOCCOC(=O)C(CC)(CC)c1ccccc1	–	–	inactive
C=CCOc1ccc(CC(=O)O)cc1Cl	-2.92% [at 100 µM]	–	–
CCCC(CCC)C(=O)OC1C[C@H]2CC[C@@H](C1)[N+]2(C)C (stereo not given in full)	–	inactive	–
Nc1nc2c(c(=O)[nH]1)N(C=O)C(CNc1ccc(C(=O)N[C@@H](CCC(=O)O)C(=O)O)cc1)CN2 (stereo not given in full)	-4.6% [at 0.409 µM]	–	–
C/C=C/C=C/C(=O)O	3.89%	–	–
CC(/C=C/C=C(\C)C(=O)O[C@@H]1O[C@H](CO[C@@H]2O[C@H](CO)[C@@H](O)[C@H](O)[C@H]2O)[C@@H](O)[C@H](O)[C@H]1O)=C\C=C\C=C(C)\C=C\C=C(/C)C(=O)O[C@@H]1O[C@H](CO[C@@H]2O[C@H](CO)[C@@H](O)[C@H](O)[C@H]2O)[C@@H](O)[C@H](O)[C@H]1O	-19.6%	–	–
COc1ccc(/C=C/C(=O)OCCC(C)C)cc1	-0.805% [at 100 µM]	–	–
C=CC[N+]1([C@H]2C[C@H]3[C@@H]4CC[C@H]5C[C@H](O)[C@@H](N6CCOCC6)C[C@]5(C)[C@H]4CC[C@]3(C)[C@H]2OC(C)=O)CCCC1	–	–	inactive
O=C(O)c1cc(O)c2c(c1)[C@H]([C@H]1c3cc(C(=O)O)cc(O)c3C(=O)c3c(O[C@@H]4O[C@H](CO)[C@@H](O)[C@H](O)[C@H]4O)cccc31)c1cccc(O[C@@H]3O[C@H](CO)[C@@H](O)[C@H](O)[C@H]3O)c1C2=O	–	–	1.12 µM (active)
O=P(O)(O)CP(=O)(O)O	-7.77%	–	–
Cc1ncc(C[n+]2csc(CCO)c2C)c(N)n1	–	inactive	–
COc1ccc(-c2noc(CC(=O)O)c2-c2ccc(OC)cc2)cc1	-15.9%	–	–
NC(=O)c1ccc[n+]([C@@H]2O[C@H](COP(=O)([O-])OP(=O)(O)OC[C@H]3O[C@@H](n4cnc5c(N)ncnc54)[C@H](O)[C@@H]3O)[C@@H](O)[C@H]2O)c1	–	inactive	–
Cc1cccc(C)c1NC(=O)C1CCCCN1C (stereo not given)	–	inactive	–
CNC(=O)c1c(I)c(C(=O)NCC(=O)Nc2c(I)c(C(=O)O)c(I)c(C(=O)NCCO)c2I)c(I)c(N(C)C(C)=O)c1I	-6.13%	–	–
NC(=S)NS(=O)(=O)c1ccc(N)cc1	-17.3%	–	–
CN(C)CCC(O)(c1ccccc1)c1ccccc1Cl (stereo not given)	–	inactive	–

Compound	activity change, negative = inhibition	outcome	Potency
CC1CC(OC(=O)C(O)c2ccccc2)CC(C)(C)C1 (stereo not given)	–	–	inactive
NC(=O)[C@H]1O[C@@H](O)[C@H](O)[C@@H](O)[C@@H]1O	–	inactive [at 150 µM]	–
CCCCC/C=C\C/C=C\C/C=C\CCCCC(=O)O	–	–	8.91 µM (active)
O=C(O[C@H]1CN2CCC1CC2)N1CCc2ccccc2[C@@H]1c1ccccc1	–	inactive	–
C[S+](C)CCC(N)C(=O)O (stereo not given)	–	inactive	–
OCc1ccccc1	–	inactive	–
Nc1ccc(N=Nc2ccccc2)c(N)n1	-16.3%	–	–
S=C1SCN(Cc2ccccc2)CN1Cc1ccccc1	–	–	15.8 µM (active)
CC(C)(C)NCC(O)c1ccc(O)c(CO)n1 (stereo not given)	–	–	12.6 µM (active)
CCC(O)c1ccccc1 (stereo not given)	-5.97%	–	–
O=C(NNCS(=O)(=O)O)c1ccncc1	–	–	3.98 µM (active)
CCCC(=O)Nc1c(I)cc(I)c(CC(CC)C(=O)O)c1I (stereo not given)	-10.2%	–	–
CC(C)(CO)[C@@H](O)C(=O)NCCC(=O)NCCSSCCNC(=O)CCNC(=O)[C@H](O)C(C)(C)CO	–	inactive	–
Cc1ccc(S(=O)(=O)O)cc1C	–	inactive	–
CC[C@H]1OC(=O)[C@H](C)[C@@H](O[C@H]2C[C@@](C)(OC)[C@@H](O)[C@H](C)O2)[C@H](C)[C@@H](O[C@@H]2O[C@H](C)C[C@H](N(C)C)[C@H]2O)[C@](C)(O)C[C@@H](C)CN(C)[C@H](C)[C@@H](O)[C@]1(C)O	–	–	inactive
CN1C(=O)C[C@@H](C(=O)N[C@@H](Cc2cnc[nH]2)C(=O)N2CCC[C@H]2C(N)=O)NC1=O	–	inactive	–
Cc1cc(-c2ccc(N=Nc3ccc4c(S(=O)(=O)O)cc(S(=O)(=O)O)c(N)c4c3O)c(C)c2)ccc1N=Nc1ccc2c(S(=O)(=O)O)cc(S(=O)(=O)O)c(N)c2c1O	-13.8%	–	–
CN1CCN(C(c2ccccc2)c2ccc(Cl)cc2)CC1 (stereo not given)	-27.5%	–	–
CC(=O)Nc1c(I)c(C(=O)N[C@H]2C(O)O[C@H](CO)[C@@H](O)[C@@H]2O)c(I)c(N(C)C(C)=O)c1I (stereo not given in full)	–	inactive	–
NC(N)=NCC1COC2(CCCCC2)O1 (stereo not given)	-17.6%	–	–
